# Measured values published in PMC7862700, “An all-to-all approach to the identification of sequence-specific readers for epigenetic DNA modifications on cytosine”.
# How the values were obtained:
# Test in all cases: DAPPL (digital affinity profiling via proximity ligation, sequencing); 10 mM Tris-HCl pH 7.5, 50 mM NaCl, 1 mM DTT, 4% glycerol, room temperature, 30 min; GST-TFs on glutathione beads, 16-mer random dsDNA library, 0.1% formaldehyde crosslink after washing; high values mean tight binding
# FEV = target: T1, FEV (Homo sapiens, UniProt Q99581 1-238); conditions: protein: recombinant; tags: N-terminal GST; dsDNA, one strand shown
# T1 sequence: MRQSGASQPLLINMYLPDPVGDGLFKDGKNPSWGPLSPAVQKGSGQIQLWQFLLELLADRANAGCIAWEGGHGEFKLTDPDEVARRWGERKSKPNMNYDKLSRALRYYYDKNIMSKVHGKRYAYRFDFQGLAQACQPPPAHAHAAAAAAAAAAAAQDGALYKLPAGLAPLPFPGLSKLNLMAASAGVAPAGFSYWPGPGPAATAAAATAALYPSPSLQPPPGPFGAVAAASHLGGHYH
# Outline: (§1)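 Beads coated with glutathione captured GST-fused human transcription factors that had been expressed in yeast, and the factors were then given DNA barcodes and pooled with a tag-only sample. The pools were incubated with 200 nmole of a random double-stranded 16-mer DNA library in Tris/NaCl/DTT/glycerol buffer for 30 min at room temperature, washed, crosslinked with 0.1% formaldehyde and proximity-ligated with BsaI/T4 ligase at 37 °C for 1 h. PCR amplification and Illumina NextSeq500 sequencing came last. Binding signal is each hexamer's read frequency for a factor divided by its frequency for the tag-only sample.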
# ETV5 = ETV5 (Homo sapiens, UniProt P41161 1-510); conditions: protein: recombinant; tags: N-terminal GST; dsDNA, one strand shown
# Outline: as §1
# HSF1 = HSF1 (Homo sapiens, UniProt Q00613 1-529); conditions: protein: recombinant; tags: N-terminal GST; chain copies: 3; dsDNA, one strand shown
# Outline: as §1
# SPIC = target: T2, SPIC (Homo sapiens, UniProt Q8N5J4 1-248); conditions: protein: recombinant; tags: N-terminal GST; dsDNA, one strand shown
# T2 sequence: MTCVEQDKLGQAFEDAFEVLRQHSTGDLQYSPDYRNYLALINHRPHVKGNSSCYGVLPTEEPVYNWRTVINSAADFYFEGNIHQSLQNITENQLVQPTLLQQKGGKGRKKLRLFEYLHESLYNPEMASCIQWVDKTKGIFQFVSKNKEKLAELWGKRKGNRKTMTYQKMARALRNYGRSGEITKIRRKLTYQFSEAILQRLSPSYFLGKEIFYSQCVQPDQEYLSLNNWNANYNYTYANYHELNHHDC
# Outline: as §1
# ELF4 = ELF4 (Homo sapiens, UniProt Q99607 1-663); conditions: protein: recombinant; tags: N-terminal GST; dsDNA, one strand shown
# Outline: as §1
# ELK4 = target: T3, ELK4 (Homo sapiens, UniProt P28324-2 1-405); conditions: protein: recombinant; tags: N-terminal GST; dsDNA, one strand shown
# T3 sequence: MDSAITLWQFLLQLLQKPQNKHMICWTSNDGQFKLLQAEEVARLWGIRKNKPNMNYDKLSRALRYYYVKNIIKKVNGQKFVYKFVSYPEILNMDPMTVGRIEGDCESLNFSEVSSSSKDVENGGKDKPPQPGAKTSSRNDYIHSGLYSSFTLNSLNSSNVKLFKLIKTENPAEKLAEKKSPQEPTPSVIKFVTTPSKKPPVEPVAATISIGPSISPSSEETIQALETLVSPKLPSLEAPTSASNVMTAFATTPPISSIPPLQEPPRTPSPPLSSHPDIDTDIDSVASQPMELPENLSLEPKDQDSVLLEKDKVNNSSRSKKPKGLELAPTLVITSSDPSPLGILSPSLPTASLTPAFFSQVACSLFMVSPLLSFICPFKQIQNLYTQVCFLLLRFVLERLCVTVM
# Outline: as §1
# ETV2 = target: T4, ETV2 (Homo sapiens, UniProt O00321 1-342); conditions: protein: recombinant; tags: N-terminal GST; dsDNA, one strand shown
# T4 sequence: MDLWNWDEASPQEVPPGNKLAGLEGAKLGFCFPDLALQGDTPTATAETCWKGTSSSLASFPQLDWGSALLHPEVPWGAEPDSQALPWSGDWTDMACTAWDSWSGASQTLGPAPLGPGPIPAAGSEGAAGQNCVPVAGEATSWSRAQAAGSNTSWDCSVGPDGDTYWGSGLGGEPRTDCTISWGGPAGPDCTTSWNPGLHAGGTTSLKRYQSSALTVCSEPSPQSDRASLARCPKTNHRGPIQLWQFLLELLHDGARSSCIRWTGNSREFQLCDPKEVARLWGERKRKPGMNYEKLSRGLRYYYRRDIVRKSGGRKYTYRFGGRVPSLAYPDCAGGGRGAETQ
# Outline: as §1
# ELF3 = target: T5, ELF3 (Homo sapiens, UniProt P78545 1-371); conditions: protein: recombinant; tags: N-terminal GST; dsDNA, one strand shown
# T5 sequence: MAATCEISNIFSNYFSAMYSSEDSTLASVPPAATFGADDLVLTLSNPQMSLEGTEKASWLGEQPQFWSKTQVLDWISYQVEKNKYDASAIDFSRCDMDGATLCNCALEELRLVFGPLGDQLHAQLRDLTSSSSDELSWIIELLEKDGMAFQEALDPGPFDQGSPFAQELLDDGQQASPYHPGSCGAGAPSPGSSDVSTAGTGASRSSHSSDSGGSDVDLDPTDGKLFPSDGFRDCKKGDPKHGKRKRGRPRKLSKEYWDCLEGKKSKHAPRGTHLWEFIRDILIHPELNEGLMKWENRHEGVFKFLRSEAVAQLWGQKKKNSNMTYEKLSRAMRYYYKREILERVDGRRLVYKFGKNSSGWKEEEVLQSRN
# Outline: as §1
# CRX = CRX (Homo sapiens, UniProt O43186 1-299); conditions: protein: recombinant; tags: N-terminal GST; dsDNA, one strand shown
# Outline: as §1
# ETV1 = ETV1 (Homo sapiens, UniProt P50549 1-477); conditions: protein: recombinant; tags: N-terminal GST; dsDNA, one strand shown
# Outline: as §1
# ERF = target: T6, ERF (Homo sapiens, UniProt P50548 1-548); conditions: protein: recombinant; tags: N-terminal GST; dsDNA, one strand shown
# T6 sequence: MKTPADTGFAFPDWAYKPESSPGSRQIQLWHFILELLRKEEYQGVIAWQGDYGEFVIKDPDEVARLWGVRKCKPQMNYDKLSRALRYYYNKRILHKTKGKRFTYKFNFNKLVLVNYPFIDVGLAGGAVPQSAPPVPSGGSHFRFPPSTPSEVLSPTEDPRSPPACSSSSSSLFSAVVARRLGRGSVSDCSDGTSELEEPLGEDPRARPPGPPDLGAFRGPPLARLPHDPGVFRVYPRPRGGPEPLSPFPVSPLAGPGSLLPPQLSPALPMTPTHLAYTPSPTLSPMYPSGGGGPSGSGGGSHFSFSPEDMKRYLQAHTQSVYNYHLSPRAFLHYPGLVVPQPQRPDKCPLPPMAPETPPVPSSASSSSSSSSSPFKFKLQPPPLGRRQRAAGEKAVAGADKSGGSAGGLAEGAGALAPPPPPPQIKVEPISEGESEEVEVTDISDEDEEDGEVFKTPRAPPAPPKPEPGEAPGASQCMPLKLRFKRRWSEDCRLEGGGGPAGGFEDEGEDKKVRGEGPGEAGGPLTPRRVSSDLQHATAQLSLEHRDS
# Outline: as §1
# ETV3L = target: T7, ETV3L (Homo sapiens, UniProt Q6ZN32 1-361); conditions: protein: recombinant; tags: N-terminal GST; dsDNA, one strand shown
# T7 sequence: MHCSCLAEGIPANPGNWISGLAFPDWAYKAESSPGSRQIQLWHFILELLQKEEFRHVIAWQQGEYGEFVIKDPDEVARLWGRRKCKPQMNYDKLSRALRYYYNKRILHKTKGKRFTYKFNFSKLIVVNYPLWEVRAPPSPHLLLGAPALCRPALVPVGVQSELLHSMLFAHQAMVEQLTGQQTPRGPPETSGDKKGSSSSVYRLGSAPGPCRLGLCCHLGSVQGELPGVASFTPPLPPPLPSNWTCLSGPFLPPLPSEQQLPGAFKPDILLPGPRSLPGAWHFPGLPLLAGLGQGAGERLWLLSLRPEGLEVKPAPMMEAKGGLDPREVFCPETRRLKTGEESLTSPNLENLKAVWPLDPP
# Outline: as §1
# ETS2 = target: T8, ETS2 (Homo sapiens, UniProt P15036 1-469); conditions: protein: recombinant; tags: N-terminal GST; dsDNA, one strand shown
# T8 sequence: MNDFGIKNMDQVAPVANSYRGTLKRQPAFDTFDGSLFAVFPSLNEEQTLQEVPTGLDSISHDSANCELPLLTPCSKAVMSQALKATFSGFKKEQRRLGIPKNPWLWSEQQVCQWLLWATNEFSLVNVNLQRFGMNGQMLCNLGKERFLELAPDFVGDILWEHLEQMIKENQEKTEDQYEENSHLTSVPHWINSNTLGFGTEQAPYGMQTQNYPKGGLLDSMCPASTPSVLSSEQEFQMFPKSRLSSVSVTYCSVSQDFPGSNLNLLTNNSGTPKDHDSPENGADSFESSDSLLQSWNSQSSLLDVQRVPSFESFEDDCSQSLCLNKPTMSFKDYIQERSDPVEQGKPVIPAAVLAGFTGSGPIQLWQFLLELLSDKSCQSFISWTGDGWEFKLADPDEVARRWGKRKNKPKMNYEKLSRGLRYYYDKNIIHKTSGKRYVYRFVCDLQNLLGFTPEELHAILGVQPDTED
# Outline: as §1
# SPDEF = target: T9, SPDEF (Homo sapiens, UniProt O95238 1-335); conditions: protein: recombinant; tags: N-terminal GST; dsDNA, one strand shown
# T9 sequence: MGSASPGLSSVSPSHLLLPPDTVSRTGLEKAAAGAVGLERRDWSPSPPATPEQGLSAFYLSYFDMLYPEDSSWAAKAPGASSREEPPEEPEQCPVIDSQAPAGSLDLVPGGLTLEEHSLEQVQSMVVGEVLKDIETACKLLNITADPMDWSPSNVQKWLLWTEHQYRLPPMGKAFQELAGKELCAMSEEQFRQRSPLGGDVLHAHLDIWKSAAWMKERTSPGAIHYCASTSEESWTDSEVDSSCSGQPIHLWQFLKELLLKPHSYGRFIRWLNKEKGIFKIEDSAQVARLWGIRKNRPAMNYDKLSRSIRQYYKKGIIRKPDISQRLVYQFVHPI
# Outline: as §1
# ETV7 = target: T10, ETV7 (Homo sapiens, UniProt Q9Y603 1-341); conditions: protein: recombinant; tags: N-terminal GST; dsDNA, one strand shown
# T10 sequence: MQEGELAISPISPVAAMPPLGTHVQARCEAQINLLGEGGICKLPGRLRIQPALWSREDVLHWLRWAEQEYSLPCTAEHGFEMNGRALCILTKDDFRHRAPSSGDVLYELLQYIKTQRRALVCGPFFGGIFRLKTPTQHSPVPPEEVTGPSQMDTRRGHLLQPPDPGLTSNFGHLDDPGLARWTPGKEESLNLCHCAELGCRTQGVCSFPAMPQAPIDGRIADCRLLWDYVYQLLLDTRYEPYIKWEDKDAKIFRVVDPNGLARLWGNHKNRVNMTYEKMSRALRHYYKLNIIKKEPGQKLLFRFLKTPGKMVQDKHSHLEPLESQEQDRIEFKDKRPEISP
# Outline: as §1
# ELF5 = target: T11, ELF5 (Homo sapiens, UniProt Q9UKW6-2 1-255); conditions: protein: recombinant; tags: N-terminal GST; dsDNA, one strand shown
# T11 sequence: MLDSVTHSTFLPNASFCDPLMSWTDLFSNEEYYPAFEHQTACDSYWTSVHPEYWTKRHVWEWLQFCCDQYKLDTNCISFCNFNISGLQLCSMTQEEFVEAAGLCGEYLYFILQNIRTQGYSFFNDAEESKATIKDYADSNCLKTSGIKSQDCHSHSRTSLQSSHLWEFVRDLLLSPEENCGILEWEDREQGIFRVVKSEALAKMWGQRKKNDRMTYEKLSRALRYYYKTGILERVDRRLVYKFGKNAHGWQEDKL
# Outline: as §1
# ETV3 = target: T12, ETV3 (Homo sapiens, UniProt P41162-2 1-143); conditions: protein: recombinant; tags: N-terminal GST; dsDNA, one strand shown
# T12 sequence: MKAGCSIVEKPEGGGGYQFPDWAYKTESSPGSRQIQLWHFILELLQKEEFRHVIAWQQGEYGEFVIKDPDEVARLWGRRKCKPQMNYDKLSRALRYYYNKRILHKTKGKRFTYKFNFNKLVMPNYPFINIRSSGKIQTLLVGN
# Outline: as §1
# ETV6 = ETV6 (Homo sapiens, UniProt P41212 1-452); conditions: protein: recombinant; tags: N-terminal GST; dsDNA, one strand shown
# Outline: as §1
# Chain of ELF4 (Q99607 whole entry): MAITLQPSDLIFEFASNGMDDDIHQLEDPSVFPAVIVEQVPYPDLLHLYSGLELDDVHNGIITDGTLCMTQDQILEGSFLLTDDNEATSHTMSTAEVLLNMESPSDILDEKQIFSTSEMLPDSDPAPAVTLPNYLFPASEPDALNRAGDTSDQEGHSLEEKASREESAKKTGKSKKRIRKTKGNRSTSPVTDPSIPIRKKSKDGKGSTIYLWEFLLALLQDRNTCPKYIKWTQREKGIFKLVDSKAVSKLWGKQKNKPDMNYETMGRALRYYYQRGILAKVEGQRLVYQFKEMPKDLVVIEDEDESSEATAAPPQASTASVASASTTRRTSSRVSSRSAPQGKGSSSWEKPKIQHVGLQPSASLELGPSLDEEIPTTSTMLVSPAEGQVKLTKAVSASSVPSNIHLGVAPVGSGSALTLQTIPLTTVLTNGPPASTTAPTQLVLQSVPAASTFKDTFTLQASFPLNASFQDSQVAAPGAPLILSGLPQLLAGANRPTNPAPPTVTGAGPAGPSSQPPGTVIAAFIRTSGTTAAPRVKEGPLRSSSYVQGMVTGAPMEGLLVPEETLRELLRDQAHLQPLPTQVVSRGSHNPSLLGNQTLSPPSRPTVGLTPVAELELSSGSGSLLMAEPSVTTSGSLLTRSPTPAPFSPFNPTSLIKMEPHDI
# Chain of HSF1 (Q00613 whole entry): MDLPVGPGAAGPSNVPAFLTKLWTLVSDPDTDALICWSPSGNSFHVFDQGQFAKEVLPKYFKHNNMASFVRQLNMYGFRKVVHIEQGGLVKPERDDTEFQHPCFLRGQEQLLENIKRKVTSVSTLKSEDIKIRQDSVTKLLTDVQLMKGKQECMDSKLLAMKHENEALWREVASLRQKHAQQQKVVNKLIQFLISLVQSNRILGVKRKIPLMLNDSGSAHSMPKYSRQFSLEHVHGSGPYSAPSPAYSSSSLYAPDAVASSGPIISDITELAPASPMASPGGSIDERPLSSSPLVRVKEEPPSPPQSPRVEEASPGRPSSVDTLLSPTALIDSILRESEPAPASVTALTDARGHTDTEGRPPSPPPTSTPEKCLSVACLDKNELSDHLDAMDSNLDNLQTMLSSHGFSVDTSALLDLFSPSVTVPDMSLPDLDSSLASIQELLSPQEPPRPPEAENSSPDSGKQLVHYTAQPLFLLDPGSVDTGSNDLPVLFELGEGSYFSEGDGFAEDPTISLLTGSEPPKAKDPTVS
# Chain of ETV1 (P50549 whole entry): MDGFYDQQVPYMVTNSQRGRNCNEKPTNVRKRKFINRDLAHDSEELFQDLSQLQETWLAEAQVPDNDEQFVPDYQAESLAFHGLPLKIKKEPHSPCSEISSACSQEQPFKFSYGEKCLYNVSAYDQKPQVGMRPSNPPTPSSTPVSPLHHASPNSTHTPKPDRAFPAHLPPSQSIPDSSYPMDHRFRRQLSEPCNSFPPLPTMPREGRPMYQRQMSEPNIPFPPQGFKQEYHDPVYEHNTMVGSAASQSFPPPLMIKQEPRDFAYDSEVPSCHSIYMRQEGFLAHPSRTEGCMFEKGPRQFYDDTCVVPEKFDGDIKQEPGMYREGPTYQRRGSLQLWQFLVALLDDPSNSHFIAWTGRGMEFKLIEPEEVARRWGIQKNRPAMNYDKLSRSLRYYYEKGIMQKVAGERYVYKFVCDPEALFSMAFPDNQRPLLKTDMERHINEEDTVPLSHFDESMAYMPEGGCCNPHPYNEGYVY
# Chain of ETV5 (P41161 whole entry): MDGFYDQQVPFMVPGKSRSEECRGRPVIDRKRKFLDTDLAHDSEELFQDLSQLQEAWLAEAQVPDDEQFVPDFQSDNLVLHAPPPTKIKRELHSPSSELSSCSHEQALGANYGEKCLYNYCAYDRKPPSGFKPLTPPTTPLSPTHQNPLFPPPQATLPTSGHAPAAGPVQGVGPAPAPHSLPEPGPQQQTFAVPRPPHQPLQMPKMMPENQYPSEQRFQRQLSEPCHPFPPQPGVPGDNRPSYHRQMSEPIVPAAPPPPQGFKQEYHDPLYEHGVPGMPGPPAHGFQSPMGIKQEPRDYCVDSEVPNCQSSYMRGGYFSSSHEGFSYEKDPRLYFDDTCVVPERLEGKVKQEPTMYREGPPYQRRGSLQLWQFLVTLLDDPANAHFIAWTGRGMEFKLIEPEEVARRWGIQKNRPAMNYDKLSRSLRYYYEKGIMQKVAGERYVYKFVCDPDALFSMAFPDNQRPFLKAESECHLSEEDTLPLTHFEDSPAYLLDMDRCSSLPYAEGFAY
# Chain of ETV6 (P41212 whole entry): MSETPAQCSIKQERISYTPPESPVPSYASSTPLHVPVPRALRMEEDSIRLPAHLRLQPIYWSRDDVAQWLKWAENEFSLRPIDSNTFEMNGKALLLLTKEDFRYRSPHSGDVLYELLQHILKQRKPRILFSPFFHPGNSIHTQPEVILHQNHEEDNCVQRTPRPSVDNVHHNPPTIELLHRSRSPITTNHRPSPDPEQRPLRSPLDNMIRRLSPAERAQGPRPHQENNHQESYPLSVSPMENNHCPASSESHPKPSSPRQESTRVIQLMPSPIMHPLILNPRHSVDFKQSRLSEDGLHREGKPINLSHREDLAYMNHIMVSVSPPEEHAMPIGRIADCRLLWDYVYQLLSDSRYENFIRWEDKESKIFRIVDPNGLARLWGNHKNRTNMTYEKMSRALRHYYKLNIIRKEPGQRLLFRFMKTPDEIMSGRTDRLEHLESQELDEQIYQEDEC
# Chain of CRX (O43186 whole entry): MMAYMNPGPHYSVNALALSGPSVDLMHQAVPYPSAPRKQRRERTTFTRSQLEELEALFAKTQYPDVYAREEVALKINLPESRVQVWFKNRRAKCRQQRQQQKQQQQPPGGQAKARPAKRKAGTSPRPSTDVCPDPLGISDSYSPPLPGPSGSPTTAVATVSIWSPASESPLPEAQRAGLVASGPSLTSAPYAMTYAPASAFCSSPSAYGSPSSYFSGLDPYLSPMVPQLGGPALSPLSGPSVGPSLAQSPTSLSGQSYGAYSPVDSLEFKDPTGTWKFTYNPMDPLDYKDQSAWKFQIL
sequence,measurement,setting,value
CAAGAT,binding signal,FEV,"1.02 fold enrichment (6-mer frequency, TF over GST control)"
same,binding signal,ETV5,"1.1 fold enrichment (6-mer frequency, TF over GST control)"
same,binding signal,HSF1,"1.18 fold enrichment (6-mer frequency, TF over GST control)"
same,binding signal,SPIC,"1.14 fold enrichment (6-mer frequency, TF over GST control)"
same,binding signal,ELF4,"1.18 fold enrichment (6-mer frequency, TF over GST control)"
same,binding signal,ELK4,"1.11 fold enrichment (6-mer frequency, TF over GST control)"
same,binding signal,ETV2,"1.09 fold enrichment (6-mer frequency, TF over GST control)"
same,binding signal,ELF3,"1.06 fold enrichment (6-mer frequency, TF over GST control)"
same,binding signal,CRX,"1.23 fold enrichment (6-mer frequency, TF over GST control)"
same,binding signal,ETV1,"1.06 fold enrichment (6-mer frequency, TF over GST control)"
same,binding signal,ERF,"1.06 fold enrichment (6-mer frequency, TF over GST control)"
same,binding signal,ETV3L,"1.13 fold enrichment (6-mer frequency, TF over GST control)"
same,binding signal,ETS2,"1.06 fold enrichment (6-mer frequency, TF over GST control)"
same,binding signal,SPDEF,"1.26 fold enrichment (6-mer frequency, TF over GST control)"
same,binding signal,ETV7,"1.02 fold enrichment (6-mer frequency, TF over GST control)"
same,binding signal,ELF5,"1.01 fold enrichment (6-mer frequency, TF over GST control)"
same,binding signal,ETV3,"1.08 fold enrichment (6-mer frequency, TF over GST control)"
same,binding signal,ETV6,"1.01 fold enrichment (6-mer frequency, TF over GST control)"
